Assay outcomes as filed in PubChem BioAssay.
This is one part of a sample in which hits are shown more often than they occur.
MARV entry inh – Marburg virus entry inhibition. Marburg virus pseudotyped entry inhibition, cell reporter. Potency, µM (titrated, usually from 37.8 µM), for inactives: top-dose activity change, negative = inhibition, usual class: inhibitors. 1.8% of 300,000 active; calls by dose curve; tested in HEK293 cells; note: potency is the fitted concentration of half-maximal effect; % is set by controls: 0 for no effect and ±100 for the full control effect
Shiga toxin inh – blocks Shiga toxin action in Vero cells. AID 2315. Vero cells, Shiga toxin protein synthesis inhibition reporter. 9.2% of 290,000 active. inhibition, % at 38.7 µM; in the data active = inhibition mostly above about 28%, no sharp cut-off; inactive = mostly below about 43%; note: 0% is about no effect
CHX counter – counter-screen hit for Shiga toxin inhibitors, cycloheximide; cell reporter, cycloheximide protein synthesis inhibition counterscreen; max response, %; 12% of 300,000 active; AID 2314; in the data active = max response mostly above about 13%, no sharp cut-off; inactive = mostly below about 14%; note: read at 38.3 µM for the half of the compounds with a filed dose; 0% is about no effect
LASV entry inh – Lassa virus entry inhibition. Lassa virus pseudotype entry inhibition, cell reporter. Potency, µM (top dose mostly 37.9 µM), inactives show at the top dose activity change, negative = inhibition, usual class: inhibitors. 1.2% of 300,000 active. AID 540256; calls by dose curve; tested in HEK293 cells; note: potency is the fitted concentration of half-maximal effect; % is set by controls: 0 for no effect and ±100 for the full control effect; nearly all actives have a fitted effect of over 50% in size
AMA1-RON2 inh – inhibitors of Plasmodium falciparum AMA1-RON2 interaction | Potency, µM (highest dose often 58.2 µM), inactives show at the highest dose activity change, negative = inhibition, hits mostly inhibitors | AlphaScreen AMA1-biotinylated RON2 peptide binding | 0.2% of 360,000 active; active = well fitted inhibition curve with a large enough effect; inconclusive = small, poorly fitted or top-dose-only effect; inactive = no such curve, though single readings can be large or run the other way;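 note: potency is the fitted concentration of half-maximal effect; 0% = vehicle wells and -100% = peptide control; nearly all actives have a fitted effect of over 45% in size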
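AMA1 (3D7) with his tag at 25 nM final met compounds first, then biotinylated RON2 peptide at 25 nM; detection used donor plus acceptor beads, 10 µg/mL apiece, read by AlphaScreen after 30 min at room temperature.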
* hit, by the source's call; ? = inconclusive; . = no result shown; + = active, no number; ! = not active in a repeat; [ ] = dose if it differs, or a comment.

SMILES	MARV entry inh	Shiga toxin inh	CHX counter	LASV entry inh	AMA1-RON2 inh
CCOCCCNc1ncnc2c1[nH]c1ccccc12	?	-2	13*	?	11%
Cn1ncc(Cl)c1C(=O)Nc1sc2c(c1C(N)=O)CCC2	-1%	-2	0	-2%	-10%
CCN1CCCC1CNC(=O)Cn1cc(C)c(=O)[nH]c1=O (centres undefined)	.	.	.	.	1%
Cc1occc1C(=O)N/N=C/C=C/c1ccccc1	?	85	41*	?	74%
Cc1ccc(CCNc2ncnc(Cl)c2N)cc1	?	.	.	-21%[46.1 µM]	-3%
CCc1ccc(-c2nn(CC(=O)Nc3ccccc3C)c3c2cnc2ccc(C)cc23)cc1	.	.	.	23%[46.1 µM]	.
COc1cc(/C=C/c2nc3ccccc3c(=O)[nH]2)cc(OC)c1OC	.	48	28*	.	2%
C/C(=C\C(=S)Nc1ccccc1)Nc1ccc2ccccc2c1	-3%	143*	74*	14%	3%
CCOc1ccc(CC(=O)Nc2nccs2)cc1	-5%[46.1 µM]	12	20*	-3%	3%
CC(=O)Nc1ccc(NC(=O)COc2ccc(S(=O)(=O)N3CCCC3)cc2)cc1	1%	-17	-1	-13%	8%
CN(C(=O)Nc1ccc(Cl)cc1Cl)C1CCCC1	.	44*	18*	.	5%
CCOc1ccccc1-c1nnc2n1N=C(c1c(OC)cccc1OC)CS2	.	20	6	.	.
O=C(NCc1csc(-c2cccs2)n1)C1CCC1	.	48*	38*	.	-6%
Cc1ccc(-c2nc(CS(=O)(=O)CC(=O)NCc3ccc(Cl)cc3)c(C)o2)cc1	-3%[46.1 µM]	.	.	13%[46.1 µM]	.
Cc1ccc(Nc2cc(C)nc(NCc3ccccc3)n2)cc1	8.2µM*	-5	-1	26µM*	-12%
COCCCN(C(=O)Cc1csc(-c2cccc(Cl)c2)n1)c1c(N)n(Cc2ccccc2)c(=O)[nH]c1=O	0%	.	.	8%	1%
CN=C1S/C(=C\c2ccc(SC)cc2)C(=O)N1C	3%[46.1 µM]	56*	33*	?	-24%
CC1(C(=O)OCC(=O)Nc2ccc(Cl)cn2)CC1(Cl)Cl (centres undefined)	.	.	.	.	3%
Cc1nc(Cl)cc(N/N=C/c2ccc(O)cc2)n1	.	49*	19*	.	-4%
Cc1cc(=O)n2nc(N3CCCC(C(=O)NCc4ccccc4Cl)C3)sc2n1 (centres undefined)	21%[46.1 µM]	-4	-3	4%[46.1 µM]	8%
NC(=S)Nc1cc2ccccc2c2ccccc12	-21%	-2	2	-11%	39%
CC1CCN(c2nc3ccc(C(=O)NCCCN4CCCCC4)cc3s2)CC1	.	29*	28*	.	-1%
Cc1ccc(NC(=O)CSc2nnc(C3CC3)n2CC2CCCO2)c(C)c1 (centres undefined)	0%[46.1 µM]	49	-2	2%[46.1 µM]	-18%
O=C(CCCc1ccccc1)NC12CC3CC(CC(C3)C1)C2	.	.	46*	.	0%
CCCNC(=O)C(Cc1ccc(I)cc1)NC(=O)c1ccc(C#N)cc1 (centres undefined)	.	.	.	.	-6%
SMILES	MARV entry inh	Shiga toxin inh	CHX counter	LASV entry inh	AMA1-RON2 inh
COc1ccc(-n2cnc3cc(C(=O)N4CCC5(CC4)OCCO5)ccc32)cc1	.	18	2	.	-6%
CCC(CC)c1nnc(NC(=O)C2CC(=O)N(C3CCCC3)C2)s1 (centres undefined)	1%[46.1 µM]	-4	-7	1%[46.1 µM]	1%
COc1ccc(S(=O)(=O)N(C)CC(=O)Nc2ccc3c(c2)OCO3)cc1OC	-3%	16	7.8*	-19%	-2%
N#Cc1c(N2CCSCC2)nsc1-c1ccccc1Cl	-28%[46.1 µM]	43	29*	?	5%
COc1cc(C=CC(=O)c2ccccc2)cc(OC)c1OC	.	.	.	.	8%
CCOc1ccc(/C=N/NC(=O)c2ccc(Cn3cc(Br)cn3)o2)cc1	?	+	28*	16%	3%
O=C(CCN1C(=O)/C(=C/c2ccccc2)SC1=S)Nc1ccccn1	.	-6	-3	.	-4%
Cc1ccc(/C=N/N2C(=O)c3ccccc3NC2c2ccc(C)cc2)cc1 (centres undefined)	?	96*	82*	-26%	0%
CCc1ccc(NC(=O)COc2ccc3c(c2)OCO3)cc1	.	42*	31*	.	-3%
Cc1ccc(NC(=S)NCCc2c[nH]c3ccccc23)cc1	9%	18	15*	-21%	33%
O=C(N/N=C\c1cc2c(cc1[N+](=O)[O-])OCO2)c1cccs1	?	20	8	28%[46.1 µM]	20%
CCCN(CCC)C(=O)Cn1c(=O)n(-c2ccc(CC)cc2)c(=O)c2c3c(sc21)CCC3	8%[46.1 µM]	.	.	8%[46.1 µM]	.
Fc1ccccc1OCCCn1ccnc1	.	20	2	.	1%
CC1Cc2cc(/C(O)=C3/C(=O)C(=O)N(Cc4cccnc4)C3c3cccc(O)c3)ccc2O1 (centres undefined)	.	66*	34*	.	0%
CCc1cc2c(=O)c(-c3cscn3)coc2cc1OC	-3%	101*	17	.	.
O=C(NC1CCC(O)CC1)c1ccc(NS(=O)(=O)c2cccc([N+](=O)[O-])c2)cc1 (centres undefined)	.	.	.	.	55%
COCCNC(=O)CCCn1c(=O)[nH]c2ccsc2c1=O	20%[46.1 µM]	.	.	?	.
CCCc1cc(C(=O)Nc2c(C)nn(Cc3c(Cl)cccc3Cl)c2C)no1	?	.	.	4µM*	.
N=c1c(C(=O)NCc2ccccc2)cc2c(=O)n3ccccc3nc2n1Cc1ccco1	11µM*	-14	-8	-27%	7%
O=[N+]([O-])c1cc(N=Nc2ccc3ccccc3c2)ccc1O	.	.	13*	.	0%
O=C(CSc1nc2ccccc2o1)Nc1ccccc1	18%	30	8.5*	7%	-4%
CC(C)COc1ccc(-c2nonc2NC(=O)c2ccc(F)cc2)cc1	-19%[46.1 µM]	.	.	24%[46.1 µM]	.
COC(=O)c1ccccc1NC(=S)NC(=O)c1ccccc1	-3%	49	9.0*	3%	-2%
Cc1ccc(S(=O)(=O)n2nc(C)c(S(=O)(=O)N3CCC(C)CC3)c2C)cc1	.	.	.	36%[46.1 µM]	.
O=C(NCCc1ccccc1)Nc1ccc(Cl)cc1	?	46*	46*	-20%	-4%
Fc1ccccc1CNCc1ccc2c(c1)OCO2	.	22	19*	.	-3%
O=C(CSc1ccccc1Cl)c1ccco1	12%	49	26*	?	0%
COc1ccc2cc3cc(C(=O)N4CCN(c5cccc(Cl)c5)CC4)sc3nc2c1	10%[46.1 µM]	.	.	-2%[46.1 µM]	.
Cc1ccn2cc(C(=O)Nc3ccc4c(c3)OCCO4)nc2c1	?	60*	40*	?	32%
